The values that follow come from PubChem BioAssay AID1259343 (VanderVen Lab, College of Veterinary Medicine, Cornell …, 2017).

A word on the inhibition: it is the drop in the measured response relative to a control, in per cent.

The campaign covered roughly 6,200 compounds. About 2,900 (47%) were called active. No stated cut-off is given here; in the data, active means inhibition above about 50%; inactive means the rest. So high a share suggests a set chosen from earlier hits. The list shows a part of the results.

The assay is described as follows: Mycobacterium tuberculosis growth inhibition, primary screen (AID 1259343). The conditions noted are these: inhibition: at 10 µM, hits give high values; outcome: 10 uM.
With `CCC1CCCCN1S(=O)(=O)c1ccc(C(=O)Nc2nnc(CSC)o2)cc1` (stereo not given), the inhibition is 99.6% (active).
As to `OCCC#Cc1ccc(CN2CCCC(CO)(Cc3ccccc3)C2)cc1` (stereo not given), the inhibition was 69.2% (active).
As for `Clc1ccc(CNc2c3c(nc4nncn24)CCC3)cc1`, the inhibition was 54.3% (active).
Then `CC(C)c1ccc(-n2nnnc2SCC(N)=O)cc1`, with 32.2% (inactive); and `Cc1cc(OCc2cccc(Cl)c2)ccc1N`, with 92.4% (active); and `O=C(Nc1ncc(Cl)s1)c1ccc(Cl)cn1`, with 81.3% (active).
For `Cc1cccc(N2CCN(CCNc3cncc(Cl)n3)CC2)c1` the value was 86.1% (active); for `Cc1ccc(-c2c(N)n[nH]c2C(F)(F)F)cc1`, 32% (inactive).
Turning to `COc1cccc(-c2cc(C(=O)O)nc3cc(C(C)(C)C)nn23)c1`, the inhibition is 100% (active).
For the compound `CCCc1cc(=O)[nH]c(-n2nc(C)cc2NC(=O)C(C)(C)CCl)n1`, the inhibition was 102% (active).
Consider `O=C1c2ccccc2S(=O)(=O)N1c1ccc(Br)cc1`, for which the inhibition is -53.1% (inactive).
On to `CCC(=O)Nc1cc(C)nn1-c1nc(C)c(C)c(=O)[nH]1`, for which the inhibition is 99.7% (active).
Turning to `CCCCNC(=O)CSc1nnc(Nc2ccc(CC)cc2)s1`, the inhibition was 45.2% (inactive).
As for `CN[C@H](CC(C)C)C(=O)N[C@H]1C(=O)N[C@@H](CC(N)=O)C(=O)N[C@H]2C(=O)N[C@H]3C(=O)N[C@H](C(=O)N[C@H](C(=O)O)c4cc(O)cc(O)c4-c4cc3ccc4O)[C@H](O)c3ccc(c(Cl)c3)Oc3cc2cc(c3O[C@@H]2O[C@H](CO)[C@@H](O)[C@H](O)[C@H]2O[C@H]2C[C@](C)(N)[C@H](O)[C@H](C)O2)Oc2ccc(cc2Cl)[C@H]1O`, the inhibition is 49.3% (inactive).
Then `CSCCC(=O)N1CCC(C(=O)Nc2ccc(Oc3ccccc3F)cc2)CC1`, with 76.3% (active); and `CCC(C)(C)C1CCC2(CC1)NCCc1c2[nH]c2ccccc12` (stereo not given), with 0.19% (inactive).
On to `O=C(NN=Cc1ccco1)c1cc(Br)ccc1O`, for which the inhibition is 98.8% (active).
Take `O=C(CCl)N1CCCc2cc([N+](=O)[O-])ccc21`: the inhibition is 102% (active).
Regarding `Fc1ccccc1-c1nnn(Cc2ccc3c(c2)OCO3)n1`, the inhibition was 48.7% (inactive).
For `CN(N=Cc1sc2ccccc2c1O)c1ccccc1` the value was -9.99% (inactive).
As for `N#Cc1cccc(COc2ccc(NC(=O)C3CCCO3)cc2F)c1` (stereo not given), the inhibition was 91.9% (active).
As to `COc1ccc(-c2coc3c(O)c(OC)ccc3c2=O)cc1`, the inhibition is 67% (active).
Then `CCCCCN(C)C(=O)c1cc(-c2ccc3ccccc3c2)on1`, with 94% (active); and `CCc1ccc(C(C)NS(=O)(=O)CC2CCCCC2)cc1` (stereo not given), with 24.7% (inactive); and `Cc1ccc(-n2c(-c3ccc(Cl)cc3)cc(C(=O)N3CCN(c4cccc(Cl)c4)CC3)c2C)cc1`, with 33.6% (inactive).
In the case of `O=C1NC(=Nc2ccccc2Cl)S/C1=C\c1ccsc1`, the inhibition was 59.3% (active).
With `CCOc1ccc(OCCCOc2cccc(C)c2C)cc1`, the inhibition was 73.5% (active).
Take `O=C(NCC1COc2ccccc2O1)N1CCN(c2ccc(F)cc2)CC1` (stereo not given): the inhibition was 26.7% (inactive).
For the compound `COCCNc1cc(C)nc2c(-c3ccc(Cl)cc3)cnn12`, the inhibition was 98.7% (active).
For the compound `COc1cccc(C=C2N=C(c3ccccc3OC(F)F)OC2=O)c1`, the inhibition is 86.9% (active).
For `CN(C1CCCCC1)S(=O)(=O)NC1COc2ccccc21` (stereo not given) the value was 37.8% (inactive); for `N#Cc1c(N)sc2c1CCN(c1nccc(C(F)(F)F)n1)C2`, -0.04% (inactive).
For `CSc1nc2c(c(-c3ccc(O)cc3)c1C#N)CCC2` the value was 48.4% (inactive); for `CCCc1cc(NCC2CCCO2)n2nc3nc(C)cc(C)c3c2n1` (stereo not given), 98.6% (active); for `Cc1cc(Br)c(NC(=O)CN(C)Cc2nc3ccccc3s2)c(Br)c1`, 84.4% (active).
For `COc1ccc(OCc2cc(C(=O)NC(C)c3csc(C)n3)no2)c(Cl)c1` (stereo not given) the value was 36.7% (inactive); for `c1csc(-c2nnc(SCc3ccc4c(c3)OCO4)n2C2CC2)c1`, -34.7% (inactive).
Turning to `CC(C)(C)n1c(NC(=O)c2ccc(F)cc2Cl)nc2ccccc21`, the inhibition is -8.71% (inactive).
On to `Cc1c(Cl)c(=O)oc2cc(O)ccc12`, for which the inhibition is -23% (inactive).
In the case of `CC(C)(C)c1ccc(Cn2cnc([N+](=O)[O-])n2)cc1`, the inhibition was 65.2% (active).
As for `COc1ccc(-c2cn3c(C(=O)Nc4nccs4)csc3n2)cc1`, the inhibition was 10.8% (inactive).
Turning to `Cc1cccc(-n2cc(CN3CCN(C(=O)c4ccco4)CC3)c(-c3cccc(F)c3)n2)c1`, the inhibition was 24.8% (inactive).
Then `O=C(Cc1cc(-c2ccc(F)cc2F)on1)NCCCc1ccccc1`, with 54% (active).
Regarding `O=C(CSc1nnc(C23CC4CC(CC(C4)C2)C3)o1)N1CCCC1`, the inhibition was 45.1% (inactive).
Then `COc1cc2c(cc1/C=C/C(=O)N1CCc3ccccc31)OC(C)C2` (stereo not given), with 59.3% (active); and `O=C(COCc1ccccc1)N(Cc1ccccc1)Cc1nc2cc(Cl)ccc2o1`, with -20.6% (inactive).
As for `O=S(=O)(Nc1ccc(F)cc1F)c1ccccc1Cl`, the inhibition is 82.3% (active).
As to `COc1cc(N(C)CCC(O)c2ccccc2)ncn1` (stereo not given), the inhibition was -15.6% (inactive).
For the compound `CCCCN(C)C1=CC2=CC(=C(C#N)C#N)CCC2CC1` (stereo not given), the inhibition was 45.5% (inactive).
For the compound `COc1nc(C)ccc1CNC(=O)C(=O)Nc1cccc(F)c1F`, the inhibition is 8.51% (inactive).
Turning to `CC(C)Oc1ncccc1CNC(=O)N1CCc2ccccc21`, the inhibition is 28.7% (inactive).
As to `CCC1(C)Oc2ccccc2C2CC(c3ccccc3)=NN21` (stereo not given), the inhibition was -17% (inactive).
For `Cc1cc(C(O)c2ncc(-c3ccc(Cl)cc3)[nH]2)ccc1F` (stereo not given) the value was 84.8% (active); for `O=C1C(=Cc2ccc(F)cc2)CSc2ccc(F)cc21`, 21.3% (inactive).
Consider `c1ccc2c(c1)oc1c(NCC3CCCCC3)ncnc12`, for which the inhibition is 23.3% (inactive).
In the case of `CN(Cc1ccc(F)cc1)c1ccc(-c2nc(C3CC3)no2)cn1`, the inhibition was 27.2% (inactive).
As to `S=c1[nH]nc(-c2ccc(Br)cc2)o1`, the inhibition is 80.5% (active).
Consider `O=C(NCc1ccoc1)N1CCN(Cc2ccc(Cl)s2)CC1`, for which the inhibition was 2.21% (inactive).
In the case of `O=C(NC(C1CC1)C1CC1)C1CC(c2ccc(Cl)s2)=NO1` (stereo not given), the inhibition was -31.9% (inactive).
For `O=C(CN1CCCC1c1ccsc1)Nc1ccccc1Br` (stereo not given) the value was 41.9% (inactive); for `CCCn1cc(NC(=O)c2cc(-c3ccccc3)on2)cn1`, 85.3% (active).
Regarding `Nc1ncc(Cc2ccc(F)cc2)s1`, the inhibition is 93% (active).
Then `CCOc1cc(C=Nn2c(C)csc2=NC(C)C)ccc1O`, with 18.4% (inactive).
Regarding `COC(=O)Cc1ccc(OCC(=O)NC(C)c2ccc(Cl)cc2)cc1` (stereo not given), the inhibition is 20.1% (inactive).
Then `O=C(NCc1ccc(OC(F)F)cc1)c1cnccn1`, with 85.3% (active).
